# Hits are enriched below; roughly 8% of the tested compounds scored in any of these assays.
# SW480 rerep – induces DNA re-replication in SW480 colon adenocarcinoma cells; 340,000 compounds, 1.8% hits; Potency, µM (titrated, usually from 46.1 µM), for the others: at the highest dose re-replication activation, most hits filed as activators; SW480 DNA re-replication, Hoechst DNA content imaging, 48 h; AID 624297; also: % of control where 0% means no effect; nearly all actives have a fitted effect of over 55% in size
#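 Image-based read-out: total Hoechst fluorescence of nuclei (405 nm excitation, 500-530 nm emission), with hits raising the fraction of high-intensity nuclei. SW480 colon cells incubated 48 hr with compounds at 37 C.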
# HT1080 IDH1KD tx – kills HT-1080 cells with IDH1 knockdown; HT-1080 IDH1 knockdown viability, ATP luminescence, 48 h; Potency, µM (top dose mostly 46.1 µM), without a hit: at the top dose activity, negative = toxicity, actives largely listed as cytotoxic; AID 686971; 360,000 compounds, 2% hits;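 also: 0% = DMSO wells and -100% = cell-free medium wells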
#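 Knockdown cells (IDH1KD HT-1080) received compounds 2 h after plating at 750 cells/well and were kept 48 h at 37 °C in 5% FBS RPMI. A CellTiter-Glo luminescence read gave % activity for curve fitting.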
# KB-3-1 cytotox – KB-3-1 parental cell cytotoxicity; KB-3-1 viability, CellTiter-Glo ATP luminescence, 72 h; Potency, µM (series often up to 46.1 µM), most hits filed as cytotoxic; AID 1347075; 400,000 compounds, 1.4% hits; also: % is scaled to controls: 0 for no effect and ±100 for the full control effect; nearly all actives have a fitted effect of over 60% in size
#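 Luminescent ATP read-out (CellTiter-Glo) measures survival of drug-naive KB-3-1 cells after 72 h compound exposure at 37 °C. Titration series was screened from lowest to highest concentration, with DMSO vehicle plates as background controls.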
# MCF10A rerep – induces DNA re-replication in MCF 10a normal breast cells; MCF 10A DNA re-replication, Hoechst nuclear intensity, 48 h; Potency, µM (highest dose often 46.1 µM), inactives show at the top dose activity, positive = re-replication, usual class: activators; 350,000 compounds, 2.9% hits; also: % of control where 0% means no effect; nearly all actives have a fitted effect of over 50% in size
# HT1080NT lethal – kills 2HG-producing HT-1080-NT fibrosarcoma cells | HT-1080-NT fibrosarcoma viability, CellTiter-Glo ATP luminescence, 48 h | Potency, µM (series often up to 46.1 µM), inactives show at the highest dose activity, negative = less viability, usual class: cytotoxic | 360,000 compounds, 1.6% hits | AID 686970;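 also: NT is the 2HG producing partner of a matched IDH1 knockdown line; 0% = DMSO-treated cells and -100% = media-only wells without cells; nearly all actives have a fitted effect of over 55% in size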
#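 HT-1080-NT fibrosarcoma cells (2HG-overproducing), 750 cells/well in RPMI with 5% FBS, dosed after 2 h and incubated 48 h at 37C. CellTiter-Glo luminescence normalized to DMSO and no-cell wells; concentration-response curves fitted and classed.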
# KB-V1 MDR tox – KB-V1 MDR subline cytotoxicity | KB-V1 MDR cells viability, CellTiter-Glo, 72 h | Potency, µM (top dose mostly 46.1 µM), actives largely listed as cytotoxic | 400,000 compounds, 3.4% hits; also: % is scaled to controls: 0 for no effect and ±100 for the full control effect; nearly all actives have a fitted effect of over 60% in size
#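 Cytotoxicity toward P-gp-expressing KB-V1 cells was determined as loss of CellTiter-Glo luminescence after 72 h at 37 degrees C. Compounds were tested in quantitative HTS format across a concentration range, with curves fitted to normalized data.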
# An asterisk follows results filed as active; i = inactive; ? = inconclusive; / = not tested or not shown; ! = a repeat was not active; [ ] = remark or other dose. Calls follow the shape of the dose curve; as a rule, active = well fitted curve in the direction sought with a large enough effect; inconclusive = small, poorly fitted or top-dose-only effect, or another doubt; inactive = no such curve, though single readings can be large; an effect the other way counts as inactive or inconclusive. Potency is read from the fitted curve at half-maximal effect.
SMILES,SW480 rerep,HT1080 IDH1KD tx,KB-3-1 cytotox,MCF10A rerep,HT1080NT lethal,KB-V1 MDR tox
CCCCCCSc1ccc(-c2nc3ccc(Cl)cn3c2NCCCC)cc1OC,-4%[9.22 µM],3%,i,?,1%,i
CCOc1ccc(NC(=O)N2CCc3ccccc3C2)cc1,6%,12%,i,-9%,9%,i
CCOC(=O)C(=O)NNc1ccc(C)cc1,3%,-2%,i,?,?,i
CS(=O)(=O)N1CCc2cc(S(=O)(=O)Nc3ccc4c(c3)OCCO4)ccc21,-5%,-22%,?,4%,?,21µM*
CCc1ccc(CNC(=O)c2ccc3c(c2)N=C(C)c2cc(C)ccc2S3)cc1,/,/,?,/,/,i
Cc1cccc(C2=NN(c3ccc(Br)cc3)[C@@H](C(=O)N3CCOC3=O)[C@@H]2c2ccc([N+](=O)[O-])cc2)c1,-1%,-21%,i,-19%,-11%,i
c1cc(CNc2ccc3c(c2)OCO3)ccn1,-6%,5%,i,19%,8%,i
Cc1ccc(NC(=O)CSc2nc3c(oc4ccccc43)c(=O)n2-c2ccc(F)cc2)c(C)c1,/,/,i,/,/,i
Cc1noc(C)c1COc1ccccc1C(=O)NCc1ccccc1Cl,-24%,3%,i,5%,9%,i
Nc1nnc2c(n1)[nH]c1ccccc12,/,/,i,/,/,?
Cc1ccc(CSc2nc3c(c(N(C)C)n2)CCCC3)cc1,15µM*,?,?,13µM*,-25%,?
CC(C)c1ccc2c(c1)CCC1C(C)(CN)CCCC21C (stereo not given),3.3µM*,21µM*,21µM*,16µM*,?,?
CC(C)(C)C(=O)OCc1cc(=O)n2nc(C3CC3)sc2n1,/,/,i,/,/,i
Cc1[nH]n(-c2ccccc2)c(=O)c1N=Nc1nccs1,?,4µM*,i,?,11µM*,?
O=S(=O)([N-]c1nc2ccccc2nc1-n1cc[n+](Cc2ccccc2)c1)c1ccc(Cl)cc1,18µM*,-3%,i,18µM*,3%,i
Cc1ccc(CNC(=O)c2cnn(-c3cccc(C)c3)c2C2CCN(C(=O)OC(C)(C)C)CC2)cc1,/,/,?,/,/,i
COc1cc(OC)c(OC)cc1/C=C/c1nc2cc3ccccc3cc2c(=O)n1-c1ccccc1Br,/,/,i,/,/,i
S=C(NCc1ccccc1)NC1CCCCC1,-3%,1%,i,-1%,-2%,i
COc1ccc(-c2c(C)nc(N)nc2-c2ccc(OC)cc2O)cc1,?,-12%,i,3%,-5%,i
Nc1nc(N)c(N)c(=O)[nH]1,/,/,i,/,/,i
COC(=O)C1=CN(c2ccc3c(c2)OCO3)C(N)=C(C#N)C1c1cccc(F)c1 (stereo not given),/,1.8µM*,2.3µM*,/,3.7µM*,3.7µM*
O=C(Nc1cc(C(F)(F)F)ccc1N1CCCCC1)c1cccc([N+](=O)[O-])c1,-5%,-4%,i,?,-1%,16µM*
O=C(CC1NCCNC1=O)Nc1ccccc1F (stereo not given),/,/,i,/,/,i
NC(=O)c1cc(Cc2ccccc2)sc1NC(=O)c1ccco1,17%,?,?,?,?,9.2µM*
COc1ccc(-n2cc(-c3ccccc3)[nH]c2=S)c(OC)c1,18µM*,?,16µM*,16µM*,?,i
SMILES,SW480 rerep,HT1080 IDH1KD tx,KB-3-1 cytotox,MCF10A rerep,HT1080NT lethal,KB-V1 MDR tox
CCN1C(=O)c2ccccc2S(=O)(=O)c2ccc(C(=O)NCc3ccccc3OC)cc21,/,/,i,/,/,i
O=C(Nc1nc(-c2cccs2)cs1)c1ccc(S(=O)(=O)N2CCCC2)cc1,?,?,16µM*,13%,?,?
Cc1nn(C)c2c1c(C(F)(F)F)cc(=O)n2C(C)C(=O)Nc1ccccc1F (stereo not given),/,/,i,/,/,i
CCn1c(SCc2ccc(F)cc2Cl)nnc1-c1nonc1NC(C)=O,/,/,i,/,/,i
CC(=O)Nc1cccc(OC(=O)COc2ccc(Br)cc2)c1,29µM*,-2%,i,5%,-4%,i
COc1ccccc1N1CCN(c2nc3ccc(C(=O)c4ccccc4)cc3n3c(C)nnc23)CC1,/,/,i,/,/,i
CC(=O)N(\C=C/C=C/C=C1\Sc2ccccc2C1=O)c1ccccc1,-1%,?,i,15µM*,?,?
COCCCC/C(=N\OCCN)c1ccc(C(F)(F)F)cc1,8%,18µM*!,?,-12%,?,?
CCc1ccc(/C=C/C(=O)c2ccc(S(=O)(=O)N(C)C)cc2)cc1,?,0%,i,29%,8%,21µM*
Cc1ccc(NCCN(C)C)c2c(=O)c3cc(O)ccc3sc12,?,?,?,8%,?,12µM*
C=C1C(=O)C=C2CN(C(=O)c3ccccc3)[C@@](Cc3ccc(F)cc3)(C(=O)OC)[C@@H]12,1.3µM*,5.8µM*,5.2µM*,3.7µM*,12µM*,4.6µM*
O=C(/C=C/c1ccco1)NC(=S)Nc1ccc(N2CCCC2)cc1,?,?,?,21µM*,?,?
COc1ccc(-c2sc3ccccc3c2-c2ccc(OCCN3CCCCC3)cc2)cc1,?,-20%,?,?,-16%,?
Cc1cccc(C2=NN(c3ccccc3)[C@H](CO)[C@H]2c2ccccc2)c1,16µM*,-26%,i,2.3µM*,-23%,i
O=S1(=O)CCO[C@H]2CCCC[C@@H]2N1Cc1ccccc1F,/,/,i,/,/,i
O=C(C1CCC(Cn2c(=O)c3sccc3n(Cc3ccccc3)c2=O)CC1)N1CCOCC1 (stereo not given),/,/,?,/,/,i
Cc1cc(NC(=O)c2cc([N+](=O)[O-])ccc2Cl)no1,?,?,i,?,?,?
COc1cc(NC(=O)c2cccnc2)ccc1NC(=O)c1ccccc1Cl,-14%,0%,i,-8%,13%,i
